According to PubChem BioAssay (Tox21):
Active and inactive are the calls of the source. Calls follow the shape of the dose curve; as a rule, active = well fitted activation curve with a large enough effect in the repeat runs; inconclusive = weak or mixed curves; inactive = flat fitted curve, though single readings scatter.

Test: Caspase-3/7 induction in CHO-K1 cells by small molecules, qHTS assay (AID 1346980); also: nearly all actives have a fitted effect of over 15% in size
Settings: CHO-K1 caspase-3/7 induction, Caspase-Glo luminescence, 17 h; series mostly up to 92.4 µM; caspase-3/7 activation: at the top concentration
Excerpt: National Center for Advancing Translational Sciences [NCATS]
NIH Chemical Genomics Center [NCGC]
U.S. Environmental Protection Agency [EPA]
National Institutes of Environmental Health Sciences [NIEHS]
National Toxicology Program [NTP]
Apoptosis is a process of programmed cell death and plays a central role in the development of multicellular organisms. It is a highly regulated process and induces cell death by activating caspases, which are the members of cysteine aspartic acid-specific protease (caspase) family. Caspases involved in apoptosis are classified by their mechanism of action as initiator caspases (caspase-2, -8, -9 and -10) and executioner caspases (caspase-3, -6, and -7). Inhibition of apoptosis results in number of cancers, autoimmune diseases, inflammatory diseases and viral infection. To identify small molecule compounds that induce apoptosis, a homogeneous, luminescent Caspase-Glo 3/7 assay was used. Wild type CHO-K1 cells were used to screen Tox21 libraries for identifying caspase-3/7 activity inducers.
CHO-K1 cells were dispensed at 1,500 per well in 5uL of culture medium into white solid bottom 1536-well plates (Corning Life Sciences, Corning, NY) using a Multidrop Combi (Thermo Scientific, Waltham, MA) dispenser. The assay plates were incubated at 37 C and 5% CO2 for 5hr, and then 23nL of compounds dissolved in DMSO and positive control were transferred using a Pintool station (Wako, San Diego, CA). The assay plates were incubated at 37C and 5% CO2 for 17hr. For caspase-3/7 activity read, 4uL of Caspase-Glo 3/7 reagent (Promega Corporation, Madison, WI) was added to each well of the assay plates using Flying Reagent Dispenser (FRD, Aurora Discovery, San Diego, CA) and incubated the assay plates at room temperature for 30min. The luminescence signal was quantified using a ViewLux plate reader (Perkin Elmer, Shelton, CT).
% is scaled to controls: 0 for no effect and ±100 for the full control effect.

Structure (SMILES) | caspase-3/7 activation | outcome
CCOC(=O)/C=C/C(=O)O | -0.0486% (inactive) | –
NC(=O)Cn1c(=O)cc(CCN2CCN(c3nccc4sccc34)CC2)c2ccc(F)cc21 | -0.88% (inactive) | –
CCOC(=O)c1ccccc1C | 0.0643% (inactive) | –
C(=C\c1ccccc1)/CN1CCN(C(c2ccccc2)c2ccccc2)CC1 | -0.862% [at 42.5 µM] (inactive) | –
NC(=O)N(O)[C@@H]1COc2cc(OCc3ccccc3)ccc21 | -4.83% (inactive) | –
Fc1c(F)c(F)c(Br)c(F)c1F | 0.364% (inactive) | –
CC(CCc1ccc2c(c1)OCO2)NN (stereo not given) | -1.78% [at 42.5 µM] (inactive) | –
C1COCO1 | 0.64% (inactive) | –
C=CCCCCCCCCCCCCCCCC | 0.114% [at 8.39 µM] (inactive) | –
c1cc[c]([Bi]([c]2ccccc2)[c]2ccccc2)cc1 | 9.56% (inactive) | –
Nc1ccc(Cl)cc1[N+](=O)[O-] | 0.416% (inactive) | –
CCCCC(=O)O[C@]1(C(=O)CO)CC[C@H]2[C@@H]3CCC4=CC(=O)CC[C@]4(C)[C@H]3[C@@H](O)C[C@@]21C | -0.705% [at 42.5 µM] (inactive) | –
CN1CCCN=C1/C=C/c1cccs1 | -0.0887% [at 42.5 µM] (inactive) | –
COc1ccc([C@@H]2Sc3ccccc3NC(=O)[C@@H]2O)cc1 | 12.9% [at 42.5 µM] (inactive) | –
COc1ccc(CCC(=O)c2c(O)cc(O[C@@H]3O[C@H](CO)[C@@H](O)[C@H](O)[C@H]3O[C@@H]3O[C@@H](C)[C@H](O)[C@@H](O)[C@H]3O)cc2O)cc1O | 2.66% (inactive) | –
Cc1c(C(=O)NN2CCCCC2)nn(-c2ccc(Cl)cc2Cl)c1-c1ccc(Cl)cc1 | -2.63% [at 42.5 µM] (inactive) | –
CCCCC/C(=C\c1ccccc1)CO | 2.04% (inactive) | –
CCCC(=O)O[C@]1(C(=O)COC(=O)CC)CC[C@H]2[C@@H]3CCC4=CC(=O)CC[C@]4(C)[C@H]3[C@@H](O)C[C@@]21C | 1.2% [at 19 µM] (inactive) | –
COCc1c(C(C)C)nc(C(C)C)c(/C=C/[C@@H](O)C[C@@H](O)CC(=O)O)c1-c1ccc(F)cc1 | 4.41% [at 42.5 µM] (inactive) | –
COc1cc2c(N3CCN(C(=O)Nc4ccc(OC(C)C)cc4)CC3)ncnc2cc1OCCCN1CCCCC1 | 0.0109% [at 42.5 µM] (inactive) | –

Structure (SMILES) | caspase-3/7 activation | outcome
COCCOC | -2.91% (inactive) | –
CN1CCN(CCCN2c3ccccc3Sc3ccc(S(=O)(=O)N(C)C)cc32)CC1 | 7.32% [at 42.5 µM] (inactive) | –
CC#N | -0.195% (inactive) | –
CN1C(=O)CC(C)(c2ccccc2)C1=O (stereo not given) | 2.35% [at 42.5 µM] (inactive) | –
O=c1[nH]c2ccc(S(=O)CCN3CCC(Cc4ccc(F)cc4)CC3)cc2o1 (stereo not given) | -2.29% (inactive) | –
Brc1cc(-c2ccc(Br)c(Br)c2Br)cc(Br)c1Br | 2.8% [at 42.5 µM] (inactive) | –
Cc1oncc1C(=O)Nc1ccc(C(F)(F)F)cc1 | – | inactive
O=C(N[C@@H](c1ccccc1)[C@@H]1CCCCN1)c1cccc(C(F)(F)F)c1Cl | -0.381% (inactive) | –
CC(C)(O)c1ccccc1CC[C@@H](SCC1(CC(=O)O)CC1)c1cccc(/C=C/c2ccc3ccc(Cl)cc3n2)c1 | 0.0537% [at 42.5 µM] (inactive) | –
CCCCCCCCCCCCCCC[C@H](O)[C@@H](N)CO | 0.197% [at 42.5 µM] (inactive) | –
CCN(Cc1cccc(S(=O)(=O)O)c1)c1ccc(C(=C2C=CC(=[N+](CC)Cc3cccc(S(=O)(=O)[O-])c3)C=C2)c2ccccc2)cc1 | -0.166% [at 42.5 µM] (inactive) | –
Cc1nc2ccccc2s1 | -0.236% (inactive) | –
C[N+](C)(C)CCOC(N)=O | 0.117% [at 42.5 µM] (inactive) | –
CCCOC(=O)c1ccc(C(=O)OCCC)nc1 | -0.532% (inactive) | –
CC(C)=CC=O | -0.438% (inactive) | –
CCC1(C)CC(=O)NC1=O (stereo not given) | -0.587% [at 42.5 µM] (inactive) | –
CCN(CC)CCNC(=O)c1ccc(NC(C)=O)cc1 | 1.79% [at 42.5 µM] (inactive) | –
c1cnc2c(n1)CCCC2 | 0.846% (inactive) | –
COC(OC)(C(=O)c1ccccc1)c1ccccc1 | -0.252% (inactive) | –
CC(COc1ccc(C(C)(C)C)cc1)OS(=O)OCCCl (stereo not given) | -3.9% (inactive) | –
